Data on 13 compounds can be found in PubChem BioAssay (NCATS).

Records with an inconclusive call do not appear. Calls of active or inactive are those of the source. Unless noted, the call rests on the fitted dose curve; in most records, active means well fitted curve in the direction sought with a large enough effect; inconclusive means small, poorly fitted or top-dose-only effect, or another doubt; inactive means no such curve, though single readings can be large; an effect the other way counts as inactive or inconclusive.

The nature of experiment [1]: qHTS Assay for Lipid Storage Modulators (AID 1519; calls by dose curve; on activity change, negative = inhibition: on the % scale 0 is the no-effect control and ±100 the full control effect). The conditions noted are these: Drosophila S3 cells, BODIPY lipid droplet/cell ratio, laser cytometry, cells loaded with oleic acid. The procedure, abridged:
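Cells seeded at 5,000 per well were treated with compounds over a concentration series and loaded with oleic acid (400 uM, as added). Lipid droplet fluorescence (488 nm excitation, 500-530 nm channel) was read by laser-scanning cytometry and normalized to 20 uM Triacsin C.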
(In general: Quantitative high-throughput screening tests each substance at several concentrations.)

In experiment [2] the target is Alpha-galactosidase A (Homo sapiens) (UniProt P06280). As to the kind of experiment: Counterscreen for Glucocerebrosidase Inhibitors: qHTS Assay for Human alpha-Galactosidase at pH 4.5 (AID 992). Further: 0% is about no effect. The conditions noted are these: purified enzyme, fluorogenic substrate; series mostly up to 76.9 µM. In a few lines:
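Citrate buffer pH 4.5, Tween-20 0.005%. Enzyme 2 nM, substrate 80 uM, 20 min RT. Stop pH 10. Fluorescence Ex 365/Em 440. AC50 by Hill fit.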

The target of experiment [3] is alpha-glucosidase (Oryza sativa, rice) (UniProt Q653V4). Kind of experiment: Counterscreen for Glucocerebrosidase Inhibitors: qHTS Assay for Rice alpha-Glucosidase at pH 5.0 (AID 997).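 Further: 0% = full activity with enzyme and -100% = basal without enzyme.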 The conditions noted are these: rice alpha-glucosidase enzyme activity; series mostly up to 76.9 µM. The procedure, abridged: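 Endpoint fluorogenic assay at pH 5.0: compounds (0.7 nM to 77 uM) titrated against 4 nM rice enzyme and 400 uM 4-MU-alpha-glucoside for 20 min at room temperature; NaOH/glycine stop, read ex 365/em 440 nm, Hill-fitted AC50.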

A short description of experiment [4]: Validation of Assay for Modulators of Lamin A Splicing (AID 1459; active means well fitted curve in the direction sought with a large enough effect in the signal ratio; the % refers to the signal ratio;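 further: cells exposed to compound for two days before reading; 0% is about no effect; ratio rise marks activators and ratio drop marks inhibitors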). As to conditions: Lamin A splicing dual RFP/GFP fluorescence reporter; series mostly up to 9.22 µM. The procedure, abridged: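 Splicing correction is reported by an EGFP-containing lamin A minigene in stably transfected S3 HeLa cells, while DsRed2 controls for viability and nonspecific signal. Cells are exposed to compounds for 48 hrs before the GFP over RFP ratio is taken.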

For experiment [5], the target named is DNA repair nuclease/redox regulator APEX1 (Homo sapiens) (UniProt P27695). Kind of experiment: qHTS Validation Assay for Inhibitors of the Human Apurinic/apyrimidinic Endonuclease 1 (APE1) (AID 1705;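 further: TAMRA fluorescence gain over two minutes as APE1 cuts a quenched THF abasic duplex; on the % scale 0 is the no-effect control and ±100 the full control effect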). The conditions noted are these: purified APE1 endonuclease activity, fluorescence, titration; series mostly up to 57.1 µM. In a few lines:
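Endonuclease activity of human APE1 is followed as dequenching when the enzyme incises a tetrahydrofuran abasic site in a short duplex labelled 5'-TAMRA/3'-BHQ-2 (50 nM final), after 15 min enzyme–compound preincubation at room temperature.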

Experiment [6] in a line: Counterscreen for APE1 Inhibitors: Fluorescent Dye Displacement Validation Assay (AID 1707).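 Further: plate controls were ThO with dsDNA and no compound for no effect and ThO without dsDNA for full effect.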 The conditions noted are these: fluorescent dye displacement from DNA; series mostly up to 57.1 µM. In a few lines:
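Signal: ThO fluorescence (ex 480 nm/em 540 nm) on binding 50 nM dsDNA; displacement by test compound reduces it. Conditions: 250 nM dye, 50 mM Tris-HCl pH7.5, 2 mM MgCl2, 50mM NaCl, 0.01% Tween-20.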

In experiment [7] the target is Endonuclease 4 (Escherichia coli (strain K12)) (UniProt P0A6C1). As to the kind of experiment: Counterscreen for APE1 Inhibitors: qHTS Validation Assay for Inhibitors of Endonuclease IV (AID 1708). Further: on the % scale 0 is the no-effect control and ±100 the full control effect. The conditions noted are these: E. coli endonuclease IV, DNA cleavage fluorescence; series mostly up to 57.1 µM. In a few lines: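 Conditions: 2 nM enzyme, 50 nM TAMRA/BHQ-2 substrate, pH 7.5 Tris buffer with 2 mM MgCl2, RT. Compound preincubation 15 min; readout three fluorescence reads 60 s apart, third-minus-first.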
For orientation: A counterscreen serves to expose hits that act by an unwanted route or on another target.

Experiment [8] is described as follows: qHTS for differential inhibitors of proliferation of Plasmodium falciparum line 7G8 (AID 1815).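 Further: parasite growth measured after three days of incubation.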 Further: potency means the concentration at half of the fitted maximal effect.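 On activity change, negative = inhibition: plate controls were vehicle wells for no effect and reference inhibitor wells for full effect.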 As to conditions: Plasmodium falciparum 7G8 proliferation inhibition; series mostly up to 28.7 µM.
Experiment [9] can be described thus: qHTS for differential inhibitors of proliferation of Plasmodium falciparum line GB4 (AID 1816).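 Further: parasite growth measured after 72 h incubation.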 Further: potency means the concentration at half of the fitted maximal effect.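 On activity change, negative = inhibition: 0% = vehicle DMSO and -100% = reference inhibitor.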 As to conditions: Potency: Plasmodium falciparum GB4 proliferation inhibition; series mostly up to 28.7 µM.
A short description of experiment [10]: qHTS for differential inhibitors of proliferation of Plasmodium falciparum line 3D7 (AID 1876).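 Further: parasite growth measured after three days of culture; 0% = vehicle wells and -100% = reference inhibitor wells.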 As to conditions: P. falciparum 3D7 proliferation inhibition; series mostly up to 28.7 µM.
Experiment [11] in a line: qHTS for differential inhibitors of proliferation of Plasmodium falciparum line D10 (AID 1877).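 Further: parasites grown with compound for 72 h before DNA staining; plate controls were vehicle wells for no effect and reference inhibitor wells for full effect.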 The conditions noted are these: series mostly up to 28.7 µM.
Where [12] appears, read: measured here: cell count channel max response.
[13] abbreviates: measured here: lipid channel max response.

Chain of DNA repair nuclease/redox regulator APEX1 (Homo sapiens) (P27695 whole entry, looked up): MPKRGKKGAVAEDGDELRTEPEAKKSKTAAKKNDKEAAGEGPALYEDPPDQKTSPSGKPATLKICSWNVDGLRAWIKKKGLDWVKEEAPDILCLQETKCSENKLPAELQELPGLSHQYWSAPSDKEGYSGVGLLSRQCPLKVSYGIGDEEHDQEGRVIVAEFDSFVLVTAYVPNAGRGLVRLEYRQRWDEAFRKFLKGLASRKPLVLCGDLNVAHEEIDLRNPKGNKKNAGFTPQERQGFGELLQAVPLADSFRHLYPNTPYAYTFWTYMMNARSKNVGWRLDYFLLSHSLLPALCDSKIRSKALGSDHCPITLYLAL
Chain of Alpha-galactosidase A (Homo sapiens) (P06280 whole entry, looked up): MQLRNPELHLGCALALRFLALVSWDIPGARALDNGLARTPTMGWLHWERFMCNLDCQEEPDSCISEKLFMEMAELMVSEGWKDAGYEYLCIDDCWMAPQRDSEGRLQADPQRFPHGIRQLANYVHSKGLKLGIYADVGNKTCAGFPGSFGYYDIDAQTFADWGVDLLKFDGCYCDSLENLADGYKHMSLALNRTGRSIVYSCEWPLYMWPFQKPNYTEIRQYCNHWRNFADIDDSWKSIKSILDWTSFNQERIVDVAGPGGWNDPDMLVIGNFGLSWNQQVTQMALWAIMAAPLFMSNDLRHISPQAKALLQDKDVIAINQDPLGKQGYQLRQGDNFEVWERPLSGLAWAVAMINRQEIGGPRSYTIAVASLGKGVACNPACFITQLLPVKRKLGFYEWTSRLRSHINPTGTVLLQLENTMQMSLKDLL

`CN1CCc2c(c3ccccc3n2Cc2ccccc2)C1`: in experiment [1] (at 25.7 µM (top of the series)), the activity change, negative = inhibition was -1.45% (inactive). Besides, the max response in [1] (setting [12]) came out at 1.19%; in [1] (setting [13]), 1.48%.

In the case of `CCCOc1cc(N)ccc1C(=O)OCCN(CC)CC`, the activity change, negative = inhibition in experiment [1] (at 25.7 µM (top of the series)) was -0.11% (inactive). Further, the max response in experiment [1] (setting [12]) is -10.4%; in experiment [1] (setting [13]), -6.99%.

For `CC1CCCC(C)N1NC(=O)c1ccc(Cl)c(S(N)(=O)=O)c1` (configuration not stated), the activity change, negative = inhibition in experiment [1] (at 57.5 µM (top of the series)) is 2.67% (inactive). The max response amounted to 17.3% in experiment [1] (setting [12]) and 23.6% in [1] (setting [13]).

Regarding `CC1(C)S[C@@H]2[C@H](NC(=O)C3(N)CCCCC3)C(=O)N2[C@H]1C(=O)O`, the activity change, negative = inhibition in experiment [1] (at 25.7 µM (top of the series)) was -0.399% (inactive). For the same compound, the max response in [1] (setting [12]) turned out to be 10.5%; in experiment [1] (setting [13]) it was 9.76%.

Take `O=C1NCCN1c1ncc([N+](=O)[O-])s1`: the activity change, negative = inhibition in experiment [1] (at 25.7 µM (top of the series)) was -0.923% (inactive). Also, the max response in experiment [1] (setting [12]) was 0.859%; in experiment [1] (setting [13]), -3.74%.

Take `CC(=O)Oc1cccc(C(=O)O)c1OC(C)=O`: the activity change, negative = inhibition in experiment [1] (at 57.5 µM (top of the series)) is 4.19% (inactive). Moreover, the max response amounted to 10.5% in experiment [1] (setting [12]) and 12% in experiment [1] (setting [13]).

On to `C=CC(C)(O)CC/C=C(\C)CCC=C(C)C` (configuration not stated), for which, in experiment [1] (at 57.5 µM (top of the series)), the activity change, negative = inhibition was 0.625% (inactive). Also, the max response in experiment [1] (setting [12]) was determined as 5.67%; in [1] (setting [13]), 8.64%.

Consider `CCSc1ccc2c(c1)N(CCCN1CCN(C)CC1)c1ccccc1S2`, for which the activity change, negative = inhibition in [1] (at 25.7 µM (top of the series)) is -4.9% (inactive). Besides, the max response in experiment [1] (setting [12]) was -20.1%; in experiment [1] (setting [13]) it was -23.8%.

As for `Cc1cccc(C)c1NC(=O)C1CCCCN1C` (configuration not stated), the activity change, negative = inhibition in [1] (at 57.5 µM (top of the series)) is 7.8% (inactive). In addition, the max response in [1] (setting [12]) was 19%; in [1] (setting [13]), 29.6%.

`Cc1cc(C)c(NC(=O)C[C@H](CC(=O)O)c2cccc3ccccc23)c(C(=O)N2CCC3(CCCC3)CC2)c1`: the call in experiment [2], in experiment [3], in [4], in experiment [5], in experiment [6] and in [7] was inactive. In addition, the Potency was 12.6 µM (active) in [8] and 11.2 µM (active) in [9].

Consider `CC[C@H]1OC(=O)[C@H](C)[C@@H](O[C@H]2C[C@@](C)(OC)[C@@H](O)[C@H](C)O2)C(C)[C@@H](O[C@@H]2O[C@H](C)C[C@H](N(C)C)[C@@H]2O)[C@](C)(OC)C[C@@H](C)C(=O)[C@H](C)[C@@H](O)[C@]1(C)O` (some centres not stated), for which the activity change, negative = inhibition in experiment [1] (at 57.5 µM (top of the series)) was 7.44% (inactive). Further, the max response in experiment [1] (setting [12]) was 9.53%; in experiment [1] (setting [13]), 18.8%.

For the compound `CC(C)c1nc(N(C)S(C)(=O)=O)nc(-c2ccc(F)cc2)c1/C=C/C(O)CC(O)CC(=O)O` (configuration not stated), in experiment [1] (at 57.5 µM (top of the series)), the activity change, negative = inhibition was 2.85% (inactive). Besides, the max response in [1] (setting [12]) was found to be 4.28%; in experiment [1] (setting [13]), 9.26%.

On to `O=C(NCCNCC(O)COc1ccc(O)cc1)N1CCOCC1` (configuration not stated), for which the call in experiment [4], in experiment [5], in experiment [6], in experiment [7], in experiment [10] and in experiment [11] was inactive. In addition, the activity change, negative = inhibition in experiment [1] (at 57.5 µM (top of the series)) was -2.06% (inactive). For the same compound, the max response in experiment [1] (setting [12]) is -28.3%; in [1] (setting [13]), -30.3%. The Potency entry in experiment [8] and in [9] was “inactive” in each case.
